Inconclusive results are not listed. Calls of active or inactive are those of the source. Unless noted, calls come from the whole dose curve; as a rule, active = well fitted curve in the direction sought with a large enough effect in the repeat runs; inconclusive = weak or mixed curves; inactive = no such curve, though single readings can be large; an effect the other way counts as inactive or inconclusive.
Key:
[1] = qHTS assay to identify small molecule agonists of the RXR signaling pathway - cell viability counter screen (AID 1159529); note: nearly all actives have a fitted effect of over 50% in size; note: potency is the fitted concentration of half-maximal effect; for activity change, negative = cytotoxicity: series mostly up to about 77 µM
How it was run: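 Cell viability is measured by CellTiter-Glo luminescence, 30 min at room temperature, in wells already read for beta-lactamase. Engineered HEK 293T cells (RXR-alpha-UAS-bla) are dosed 16 hr at 37 C. Tetraoctyl ammonium bromide serves as positive control.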

[2] = qHTS assay to identify small molecule antagonists of the retinoid acid receptor (RAR) signaling pathway - cell viability counter screen (AID 1159551); note: nearly all actives have a fitted effect of over 35% in size
How it was run: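 Viability of C3RL4 cells is quantified from ATP by luminescence after 6 h treatment at 37 C with compounds and 1 uM retinol.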

[3] = qHTS assay to identify small molecule agonists of the retinoic acid receptor (RAR) signaling pathway (AID 1159553); note: potency is the fitted concentration of half-maximal effect
How it was run: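 Compounds dissolved in DMSO were pinned onto C3RL4 cells seeded the previous day, and plates were held 6 hr at 37 C. RARE-driven luciferase output was then read by luminescence.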

[4] = qHTS assay to identify small molecule antagonists of the estrogen related receptor (ERR) signaling pathway from Tox21 library - cell viability counter screen (AID 1224834); note: nearly all actives have a fitted effect of over 30% in size
How it was run: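 In this quantitative HTS format, ERR cells receive compounds in DMSO and are incubated for 17.5 h at 37 C. Live-cell protease activity is then detected with CellTiter-Fluor.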

[5] = target: Luciferin 4-monooxygenase (Photinus pyralis) (UniProt P08659); test: qHTS assay to identify small molecule inhibitors of firefly luciferase (AID 1224835); note: nearly all actives have a fitted effect of over 25% in size; note: potency is the fitted concentration of half-maximal effect; for activity change, negative = inhibition: series mostly up to about 120 µM
Sequence of Luciferin 4-monooxygenase (Photinus pyralis) (P08659 whole entry, looked up): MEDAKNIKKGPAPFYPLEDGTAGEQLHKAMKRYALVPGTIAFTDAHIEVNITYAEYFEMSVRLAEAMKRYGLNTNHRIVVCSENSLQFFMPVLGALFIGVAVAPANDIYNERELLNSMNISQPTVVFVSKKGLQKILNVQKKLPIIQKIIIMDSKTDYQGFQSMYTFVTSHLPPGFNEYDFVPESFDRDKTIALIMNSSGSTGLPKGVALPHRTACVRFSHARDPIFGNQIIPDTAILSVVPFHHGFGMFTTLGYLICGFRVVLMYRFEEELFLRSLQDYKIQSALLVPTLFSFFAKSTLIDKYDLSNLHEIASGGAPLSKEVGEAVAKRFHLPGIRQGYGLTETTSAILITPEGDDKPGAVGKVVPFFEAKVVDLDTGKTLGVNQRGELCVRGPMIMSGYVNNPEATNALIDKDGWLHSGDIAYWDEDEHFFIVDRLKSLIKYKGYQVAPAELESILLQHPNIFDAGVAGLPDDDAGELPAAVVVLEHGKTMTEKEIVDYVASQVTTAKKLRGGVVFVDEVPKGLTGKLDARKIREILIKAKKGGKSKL
How it was run: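 Quantitative HTS format; KM concentrations of both substrates. Purified P. pyralis FLuc activity quantified from luminescence images.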

[6] = qHTS assay to identify small molecule agonists of the constitutive androstane receptor (CAR) signaling pathway - cell viability counter screen (AID 1224836); note: series mostly up to about 92 µM; nearly all actives have a fitted effect of over 45% in size
How it was run: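 Counter screen multiplexed with the CAR reporter readout: HepG2 cells co-transfected with hCAR and the CYP2B6-2.2kb construct receive a 15-concentration compound series and 0.75 uM PK11195 (final), then CellTiter-Fluor fluorescence is read after 23 h.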

[7] = qHTS assay to identify small molecule antagonists of the constitutive androstane receptor (CAR) signaling pathway - cell viability counter screen (AID 1224837); note: nearly all actives have a fitted effect of over 45% in size; note: potency is the fitted concentration of half-maximal effect; for activity change, negative = cytotoxicity: series mostly up to about 92 µM
How it was run: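 In quantitative HTS format, compounds at 15 concentrations were applied to HepG2 cells double-transfected with hCAR and CYP2B6-2.2kb under 50 nM CITCO stimulation; live-cell protease activity was read after 23 hr via CellTiter-Fluor.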

[8] = target: Nuclear receptor subfamily 1 group I member 3 (Homo sapiens) (UniProt Q14994); test: qHTS assay to identify small molecule antagonists of the constitutive androstane receptor (CAR) signaling pathway (AID 1224838); note: nearly all actives have a fitted effect of over 40% in size; note: potency is the fitted concentration of half-maximal effect
Sequence of Nuclear receptor subfamily 1 group I member 3 (Homo sapiens) (Q14994 whole entry, looked up): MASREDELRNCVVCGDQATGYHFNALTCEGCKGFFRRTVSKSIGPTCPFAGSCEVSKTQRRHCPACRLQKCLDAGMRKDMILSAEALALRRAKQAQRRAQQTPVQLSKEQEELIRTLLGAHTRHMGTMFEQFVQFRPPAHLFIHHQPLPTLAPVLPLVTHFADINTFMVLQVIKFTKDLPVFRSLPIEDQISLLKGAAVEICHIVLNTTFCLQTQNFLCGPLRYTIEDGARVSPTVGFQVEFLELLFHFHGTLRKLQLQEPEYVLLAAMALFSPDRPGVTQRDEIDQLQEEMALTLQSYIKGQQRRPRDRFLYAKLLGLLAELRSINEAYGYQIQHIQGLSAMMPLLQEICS
How it was run: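 CITCO-stimulated (50 nM final) HepG2 cells stably transfected with hCAR and CYP2B6-2.2kb luciferase were exposed to compounds at 15 concentrations for 24 h at 37 C/5% CO2. A luciferase reagent was added and luminescence recorded after 30 min.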

[9] = target: Nuclear receptor subfamily 1 group I member 3 (Homo sapiens) (UniProt Q14994); test: qHTS assay to identify small molecule agonists of the constitutive androstane receptor (CAR) signaling pathway (AID 1224839); note: nearly all actives have a fitted effect of over 15% in size; note: potency is the fitted concentration of half-maximal effect; for activation: series mostly up to about 92 µM
How it was run: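 A 15-concentration quantitative screen uses HepG2 cells co-transfected stably with human CAR and CYP2B6-2.2kb reporter. Treatment lasts 24 h with 0.75 uM PK11195 final present; ONE-Glo luminescence is the signal.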

[10] = qHTS assay to identify small molecule antagonists of the estrogen related receptor signaling pathway with the pleiotropic PPARgamma coactivator (PGC) from Tox21 10K library - cell viability counter screen (AID 1224840; active = well fitted cell-killing curve with a large enough effect in the repeat runs, not every such curve was filed as active; note: nearly all actives have a fitted effect of over 40% in size)
How it was run: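 Viability counter screen, PGC/ERR cells: 17.5 h compound exposure at 37 C, CellTiter-Fluor fluorescence endpoint.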

[11] = qHTS assay to identify small molecule antagonists of the retinoic acid receptor (RAR) signaling pathway (AID 1159552; note: nearly all actives have a fitted effect of over 50% in size)
How it was run: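 Quantitative HTS in C3RL4 RARE-luciferase reporter cells. Compounds were added with 1 uM (final) retinol; luminescence was read after 6 hr.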

[12] = qHTS assay to identify small molecule antagonists of the estrogen related receptor signaling pathway with the pleiotropic PPARgamma coactivator (PGC) from Tox21 10K library (AID 1224841; call rule not given here; note: series mostly up to about 92 µM; actives are mostly falling curves and most rising ones were filed inactive; nearly all actives have a fitted effect of over 50% in size)
How it was run: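 In the PGC/ERR line, DMSO solutions of test chemicals are pin-delivered to 2,000 cells/well six hours after dispensing. Following eighteen hours' incubation, One-Glo reagent is added and luminescence recorded.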

[13] = qHTS assay to identify small molecule agonists of the estrogen related receptor signaling pathway with the pleiotropic PPARgamma coactivator (PGC) from Tox21 10K library (AID 1224842); note: nearly all actives have a fitted effect of over 15% in size; note: potency is the fitted concentration of half-maximal effect
How it was run: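 PGC/ERR reporter cells (NTP line) were seeded 2,000 per well, rested 6 h at 37 C/5% CO2, then pin-dosed with compounds in DMSO for 18 h at 37 C; luciferase read by One-Glo luminescence after 30 min at room temperature.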
% is set by controls: 0 for no effect and ±100 for the full control effect.

O=C1CCCCCCCCCCC(=O)OCCO1
inactive: Potency [1] | outcome [2] | Potency [3] | Potency [4] | Potency [5] | Potency [6] | Potency [7] | Potency [8] | Potency [9] | Potency [10]

O=Cc1ccc(O)c(O)c1O
inactive: Potency [1] | outcome [2] | Potency [11] | Potency [5] | Potency [6] | Potency [7] | Potency [9] | Potency [10]

COc1ccc(S(=O)(=O)Nc2nnc(CC(C)C)s2)cc1
inactive: Potency [1] | outcome [2] | Potency [11] | Potency [3] | Potency [4] | Potency [5] | Potency [6] | Potency [7] | Potency [10]

CCCCCCCCCCCCOCCOS(=O)(=O)O
active: Potency [1] 19.5 µM
inactive: outcome [2] | Potency [11] | Potency [3] | Potency [6] | Potency [7] | Potency [8] | Potency [9] | Potency [10] | Potency [12] | Potency [13]

CC(C)(C)c1cccc(O)c1
inactive: Potency [1] | outcome [2] | Potency [11] | Potency [3] | Potency [4] | Potency [6] | Potency [7] | Potency [10] | Potency [12] | Potency [13]

C1CSCCS1
inactive: Potency [1] | outcome [2] | Potency [11] | Potency [3] | Potency [4] | Potency [5] | Potency [6] | Potency [7] | Potency [9] | Potency [10] | Potency [12] | Potency [13]

CCCCCCCCc1ccc(S(=O)(=O)O)cc1
inactive: outcome [2] | Potency [11] | Potency [3] | Potency [4] | Potency [6] | Potency [7] | Potency [8] | Potency [9] | Potency [10]
active: Potency [1] 24.3 µM

CCNCCO
inactive: Potency [1] | outcome [2] | Potency [11] | Potency [3] | Potency [4] | Potency [5] | Potency [6] | Potency [10]

Cc1ncc(CO)c(CN)c1O
inactive: Potency [1] | outcome [2] | Potency [11] | Potency [3] | Potency [4] | Potency [5] | Potency [6] | Potency [8] | Potency [9] | Potency [10] | Potency [12] | Potency [13]

CC1=C2[C@H](/C=C(\C)C(=O)O)CC[C@@H](C)[C@H]2CC1
inactive: outcome [2] | Potency [11] | Potency [4] | Potency [5] | Potency [6] | Potency [7] | Potency [10] | Potency [12] | Potency [13]
active: Potency [1] 45.3 µM

CC1CN(c2ccccc2)NC1=O (stereo not given)
inactive: Potency [1] | outcome [2] | Potency [11] | Potency [4] | Potency [5] | Potency [6] | Potency [7] | Potency [8]

CCOc1ccc(NS(=O)(=O)c2ccc(N)cc2)nn1
inactive: Potency [1] | outcome [2] | Potency [11] | Potency [3] | Potency [4] | Potency [5] | Potency [6] | Potency [7] | Potency [10]

O=C(CC(=O)C(F)(F)F)c1ccccc1
inactive: Potency [1] | outcome [2] | Potency [11] | Potency [6] | Potency [7] | Potency [8] | Potency [12]
active: Potency [3] 22 µM | Potency [13] 6.2 µM

CCCCNC(=S)NCCCC
active: Potency [7] 48.6 µM | Potency [8] 48.6 µM
inactive: Potency [1] | outcome [2] | Potency [11] | Potency [5] | Potency [13]

COc1cc(C)ccc1C(C)C
inactive: Potency [1] | outcome [2] | Potency [11] | Potency [3] | Potency [4] | Potency [5] | Potency [6] | Potency [7] | Potency [10] | Potency [12] | Potency [13]

ClC(Cl)Cl
inactive: Potency [1] | outcome [2] | Potency [11] | Potency [4] | Potency [6] | Potency [9] | Potency [10]

CCCNC(C)C(=O)Nc1c(C)csc1C(=O)OC (stereo not given)
inactive: Potency [1] | outcome [2] | Potency [11] | Potency [3] | Potency [4] | Potency [5] | Potency [6] | Potency [7] | Potency [9] | Potency [12] | Potency [13]

CCCc1c2oc(C(=O)O)cc(=O)c2cc2c(=O)cc(C(=O)O)n(CC)c12
inactive: Potency [1] | outcome [2] | Potency [11] | Potency [4] | Potency [5] | Potency [6] | Potency [7] | Potency [8] | Potency [9] | Potency [12] | Potency [13]

O=C(O)c1ccccc1Nc1cc(Cl)ccc1C(=O)O
inactive: activity change, negative = cytotoxicity [1] -23.8% [at 15.8 µM] | activity change, negative = cytotoxicity [2] -3.95% [at 19 µM] | activity, negative = inhibition [11] -145% [at 19 µM] | viability change, negative = cytotoxic [4] -1.64% [at 19 µM] | activity change, negative = inhibition [5] -7.25% [at 23.6 µM] | viability change, negative = cytotoxic [6] -10% [at 19 µM] | activity change, negative = cytotoxicity [7] -10.7% [at 19 µM] | activity, negative = inhibition [8] -20% [at 19 µM] | activation [9] -3.13% [at 19 µM] | viability change, negative = cytotoxic [10] -4.89% [at 19 µM] | activity, negative = inhibition [12] 1.12% [at 19 µM] | activation [13] 0.171% [at 19 µM]

CCCCc1ccc2nc(NC(=O)OC)[nH]c2c1
active: Potency [3] 8.41 µM | Potency [5] 3.47 µM | Potency [9] 5.96 µM | Potency [13] 3.76 µM
inactive: Potency [1] | outcome [2] | Potency [11] | Potency [6] | Potency [7] | Potency [8] | Potency [10] | Potency [12]

c1ccc(CN(CC2=NCCN2)c2ccccc2)cc1
inactive: Potency [1] | outcome [2] | Potency [11] | Potency [3] | Potency [4] | Potency [5] | Potency [6] | Potency [8] | Potency [9] | Potency [10] | Potency [12] | Potency [13]

CCc1nnc(NS(=O)(=O)c2ccc(N)cc2)s1
inactive: Potency [1] | outcome [2] | Potency [11] | Potency [3] | Potency [4] | Potency [5] | Potency [6] | Potency [7] | Potency [9] | Potency [10] | Potency [12] | Potency [13]

Oc1ccccc1F
inactive: Potency [1] | outcome [2] | Potency [11] | Potency [3] | Potency [4] | Potency [5] | Potency [6] | Potency [7] | Potency [10]

— PubChem BioAssay (Tox21)
